We go through 110 compounds from ChEMBL document CHEMBL4513216, “Probing the Open Global Health Chemical Diversity Library for Multistage-Active Starting Points for Next-Generation Antimalarials” (ACS Infect Dis, 2020).

Out of some 68,000 compounds screened, about 2,700 (4%) showed an effect of 50% or more. This is one part of a sample in which strong results are shown more often than they occur.

In the test the test system is Plasmodium berghei. Briefly: Screen against P. berghei liver stage (PbLuc), transformed with Luciferase, at 2uM. In kind it is functional, HepG2. Conditions: tested at 2 uM.
On to `CCS(=O)(=O)Nc1cnn(Cc2cccc(Cl)c2)c1`, for which the INHIBITION is reported as 20.19%. As for `CC(C)CC(NC(=O)c1ccc[nH]1)C(=O)N1CCC(CO)CC1` (stereo not given), the figure is 20.3%; as for `O=C(NCc1cccnc1)[C@@H]1CC[C@@H]2[C@@H](CCN2c2ncc(F)cn2)O1`, 12.7%. As for `O=C(O)c1c(-c2ccncc2)ncc2c1CCN(C1CCOC1)C2` (stereo not given), the figure is -80.9%; as for `Cc1noc([C@H]2C[C@H]3OCC[C@H]3N(Cc3cccs3)C2)n1`, -27.21%; as for `COc1cccc(C(=O)N2CCN(CC(O)c3ccccc3)CC2)c1` (stereo not given), 55.25%. For `CN(Cc1cccc(C#N)c1)C(=O)C1CC(c2cccc(F)c2)=NO1` (stereo not given), the INHIBITION came to 17.47%. As for `Cc1nnc(N2CCOC(C)(C(=O)NC3CCCC3)C2)c2ccccc12` (stereo not given), the figure is 51.88%. As for `CC(C)C(C(=O)N1CCC(Nc2cccnn2)CC1)n1cncn1` (stereo not given), the figure is -12.48%; as for `Cc1cc(C)c(C(=O)N2CCOC(CCN(C)C)C2)o1` (stereo not given), -36.52%; as for `CN1C(=O)CC(C(=O)O)C12CCN(c1ccc3cccc(Cl)c3n1)CC2` (stereo not given), -1.78%. As for `CC(Sc1nnnn1C1CCOCC1)C(F)(F)F` (stereo not given), the figure is 5.55%. For the compound `Cn1cc(CN2CCCC(CCc3ccc(F)c(F)c3)C2)cn1` (stereo not given), the INHIBITION came to 64.2%. Take `Cc1ccc(C(=O)N2CC[C@@]3(O)CCCC[C@H]3C2)cc1`: the INHIBITION was 16.45%.

As to `CC(C)c1nc(C2CCCN(C(=O)CCn3ccccc3=O)C2)no1` (stereo not given), the INHIBITION amounted to 29.59%. Then `Cc1cccc(NC(=O)C2CSCN2C(=O)c2cnccn2)c1C` (stereo not given), with -1.85%; and `CCOCCC(=O)Nc1cccc(Oc2ccccn2)c1`, with 3.59%. As for `CCS(=O)(=O)Nc1cnn(Cc2cccc(C)c2)c1`, the figure is 52.95%; as for `Cn1cc(CN2CCCC(CCc3c(F)cccc3F)C2)cn1` (stereo not given), 43.27%; as for `Cc1cn2nc(N3CCN(Cc4c(C)noc4C)CC3)sc2n1`, -4.99%. On to `CN(C)c1cc(CNC(=O)Nc2cccnc2N2CCCC2)ccn1`, for which the INHIBITION was -43.4%. `CC(C)c1ncncc1C(=O)N1CCCN(Cc2cccs2)CC1`: the INHIBITION is reported as 8.37%.

Consider `O=C(CCC(=O)N1CCC(c2noc3cc(F)ccc23)CC1)NC1CC1`, for which the INHIBITION was 11.87%. Then `O=C(Cn1cc(C(=O)O)ccc1=O)Nc1ccc(F)cc1Cl`, with -5.95%; and `COc1cccc(CNC(=O)N2CCCC(Cn3cc(CN)nn3)C2)c1` (stereo not given), with 76.82%; and `CC(c1cccc(-c2cn(Cc3ccoc3)nn2)c1)N(C)C` (stereo not given), with 28.62%.

For the compound `COc1ccc(F)cc1-n1cnc(CCNC(C)=O)c1`, the INHIBITION is listed as 45.82%. As for `COCCNC(=O)[C@H]1CC[C@@H]2[C@@H](CCN2c2ncc(F)cn2)O1`, the figure is 31.65%. Consider `CCS(=O)(=O)CCN1CCCC1c1noc(C)n1` (stereo not given), for which the INHIBITION is 49.02%. As for `O=C(CN1C(=O)CCC1=O)N1CCC(S(=O)(=O)Cc2ccco2)CC1`, the figure is 53.81%. Then `CCCN1C[C@@H]2CC[C@H]1CN(Cc1cccc(O)c1)C2`, with -1.63%; and `Cc1noc(C)c1CN1CCn2c(COC(C)C)nnc2C1`, with 40.71%. As for `O=C(O)C(c1ccc2c(c1)OCO2)N1CCCCCC1` (stereo not given), the figure is 59.48%.

With `CN(Cc1ccccc1CN1CCCC1)C(=O)c1c[nH]c(=O)[nH]1`, the INHIBITION is given as 0.31%. Then `O=C1CC2(CCN(Cc3ccncc3)C2)CN1c1cccc(F)c1` (stereo not given), with 54.62%. For the compound `O=C1CCCCCN1Cc1ncnn1Cc1c(F)cccc1Cl`, the INHIBITION is recorded as 29.98%. Then `Cc1nc(CN(Cc2cccnc2)Cc2ccsc2)c[nH]1`, with 2.76%; and `Cc1ncc(CNCC(=O)NC2CCCCC2)n1-c1ccccc1`, with 21.97%; and `Cc1cnc(C)c(N2CC[C@H](N3CCOCC3)[C@H](CCCO)C2)n1`, with 37.87%.

As to `O=C1NCCCCC1NCc1csc(-c2ccc(F)cc2)n1` (stereo not given), the INHIBITION is on record as 13.91%. Then `O=C(NCCn1nc2ccccn2c1=O)c1cc(C2CC2)[nH]n1`, with 25.03%. On to `Cc1nn(C)c(C)c1CC(=O)NCC1(C(N)=O)CCOCC1`, for which the INHIBITION stood at 60.59%.

As for `COc1ccc(N2CCN(CC[C@H](O)c3ccccc3)CC2=O)cc1`, the INHIBITION worked out at 17.28%. As for `NC(=O)CC1CCN(C(=O)c2csc(-c3ccccc3F)n2)CC1`, the figure is 51.96%. As for `CCS(=O)(=O)NCC(Cc1cccc(F)c1)N1CCNC1=O` (stereo not given), the figure is -35.92%; as for `CCNc1cc2c(nn1)CCN(C(=O)c1cccc3c1OCO3)C2`, 1.63%; as for `Cc1cccc(N(C)Cc2cc(=O)n3oc(C)cc3n2)c1`, 4.91%. Then `Fc1ccc(Cc2cnc(C3CCCN3)cn2)cc1` (stereo not given), with -2.89%; and `CC1(C)CN(C(=O)Nc2cc(C(F)(F)F)c[nH]c2=O)CCO1`, with 33.92%.

`Cc1cc(C(=O)NCCN2CCCCCC2)nn1C(C)(C)C`: the INHIBITION is reported as -5.98%. Then `Cc1nc(CN(C)CC2CCCN(CCc3ccc(Cl)cc3)C2)no1` (stereo not given), with -7.76%; and `O=C(Cc1cnc(-c2c(Cl)cccc2Cl)s1)N1CCC2(CC1)OCCO2`, with -6.29%. Then `Cc1nn(C)c(N2CCOCC2)c1CNCC1CCN(C2CC2)C1` (stereo not given), with 59.03%; and `COC1CCN(CCNC(=O)NC(C)c2ccc(F)c(F)c2)CC1` (stereo not given), with 54.29%; and `COc1ccnc(N2CCC(OCCN3CCCCC3)C2)n1` (stereo not given), with -53.64%.

As to `COCCOC1CCN(C(C(=O)O)c2c(Cl)cccc2OC)CC1` (stereo not given), the INHIBITION stood at -17.86%. As for `O=C(NC1CC1)c1nc(Cn2c(C(F)F)nc3ccccc32)no1`, the figure is 29.87%; as for `CCN(CC)CCn1ccnc1-c1cccc(C#N)c1`, 15.2%. As for `Cn1c(CC2CCS(=O)(=O)C2)nnc1SCCOc1cccc(Cl)c1` (stereo not given), the figure is 42.62%; as for `Cc1ccc(Cl)cc1NC(=O)Cn1cc(C(=O)O)ccc1=O`, 22.4%. Regarding `CCN(CC)CCn1c(NC(=O)c2scnc2C)nc2ccccc21`, the INHIBITION is listed as -34.06%. For `Cc1cc(CN(C)C(C(=O)O)c2cccc(C(F)(F)F)c2)on1` (stereo not given), the INHIBITION worked out at -53%. Consider `CCN(CC(=O)N(C)C)C(=O)c1ccc(-c2nc(C)cs2)cc1`, for which the INHIBITION stood at 53.81%. Then `Cc1ccc(C(=O)N(C)CC(=O)NCC(F)(F)F)cn1`, with 71.4%; and `CCn1c(NCc2ccccn2)nc2c(C)nn(C)c2c1=O`, with 50.9%.

As to `CN(C)CCCn1ccnc1C1CCCN(c2ncc(Cl)cc2F)C1` (stereo not given), the INHIBITION was found to be -18.59%.

Take `CC(C)NC(=O)CN(C1CC1)C(C)C1CC1` (stereo not given): the INHIBITION was -26.26%.

Take `Cc1nn(C)c2c(NCc3ccccn3)nc(C(C)C)nc12`: the INHIBITION was determined as 72.41%. On to `CN(C)c1cc(CNC(=O)CC2CCCCC2)ccn1`, for which the INHIBITION came out at 55.33%. As for `CC(C)OCCN1CCN(C(=O)c2cccc(CC#N)c2)CC1`, the figure is 5.72%; as for `CC(C)C(C(=O)N1CCCN(c2nccs2)CC1)n1cncn1` (stereo not given), 15.47%. As for `CCC1CN(C(=O)c2cc(CN(C)CCc3ccccc3)on2)CCO1` (stereo not given), the figure is -11.41%; as for `O=C(O)c1cnc2c(cnn2C2CCCC2)c1`, -9.71%; as for `CCn1ccnc1CN1CCN(Cc2ccc(C#N)cc2)CC1`, 71.23%.

As for `O=C(c1ccc(=O)[nH]n1)N1CCc2ccccc21`, the INHIBITION is 54.52%. As for `Cc1cncc(C2CCCN(C(=O)c3cnco3)C2)n1` (stereo not given), the figure is -10.44%; as for `CCC(CC)NC(=O)c1ncn2c1CN(CC)S(=O)(=O)c1ccccc1-2`, 14.52%. Then `Cn1ncc2c(NC3CN4CCC3CC4)nc(-c3ccncc3)nc21` (stereo not given), with 10.1%; and `c1ccc(-c2cc(CNCCCC3CCOC3)c3nnnn3c2)cc1` (stereo not given), with 22.81%; and `COc1cc(NC(=O)c2ccccc2F)c(C(=O)N(C)C)cc1OC`, with 5.52%. Then `CCNC(=O)[C@@H]1C[C@H](NC(=O)Cn2ccnc2)CN1Cc1ccsc1`, with -35.46%.

`CN1CCN(C2CCN(Cc3nc(-c4ccoc4)no3)CC2)C1=O`: the INHIBITION was determined as -17.31%.

For the compound `CCc1nc(C2CCCN2C(=O)c2ccc(N3CCCC3)nn2)no1` (stereo not given), the INHIBITION is 63.46%. As for `Cn1cc(CN2CCc3c(COCC4CC4)cncc3C2)cn1`, the figure is -11.66%; as for `O=C(Nc1cccnc1)[C@H]1CN(C2CCCC2)C[C@H]2OCC[C@@H]12`, -42.87%; as for `O=C(NCc1cccnc1N1CCCCC1)c1cccs1`, -27.83%.

As for `Cc1cc(C(=O)N2CCCC(c3noc(C)n3)C2)[nH]n1` (stereo not given), the INHIBITION stood at 45.75%. As for `O=C(CC1CCC1)N1CCCC(CO)(CC2CC2)C1` (stereo not given), the figure is -12.89%. Then `CCN(CC)S(=O)(=O)N1C[C@H]2CC[C@@H](C1)N(Cc1cscn1)C2=O`, with 31.51%; and `O=C(C1CCC1)N1CCCC1c1nnc2n1CCCCC2` (stereo not given), with 41.56%.

In the case of `Cc1nc2cc(O)nn2c(C)c1CCC(=O)NCc1cc(Br)cs1`, the INHIBITION is on record as 15.28%. Take `CCCOc1cc(C)ccc1NC(=O)N(C)Cc1cnn(C)c1`: the INHIBITION is -31.72%. As for `O=C(NCCCOCC1CCCO1)c1cccnc1N1CCOCC1` (stereo not given), the figure is 10.49%. With `CC(=O)NCC1CCC2(CCN(c3ncc(C(C)=O)c(C)n3)CC2)O1` (stereo not given), the INHIBITION is listed as 11.37%. Turning to `CC(C)(C)c1cc(CN2CCOCC(O)C2)n[nH]1` (stereo not given), the INHIBITION is -67.78%. On to `Cc1ccc(NC(=O)C2CSCN2C(=O)c2cnccn2)cc1C` (stereo not given), for which the INHIBITION worked out at 54.2%. Then `Cc1cccc(N2CCC(NC(=O)CCCc3cccs3)CC2)n1`, with -52.85%; and `CCOc1cccc(C(C)NC(=O)N2CCC3(CC2)OCCO3)c1` (stereo not given), with 58.01%; and `CCc1ccc(CN2CCN(c3cccc(OC)c3)C(=O)C2)nc1`, with -18.92%.

`COc1ccccc1CCN1CCCC(CN(C)Cc2ccc(C)o2)C1` (stereo not given): the INHIBITION is -4.64%.

As to `CN1CCN(S(C)(=O)=O)Cc2cccnc21`, the INHIBITION came to 58.97%. Then `CCC(CO)(CO)NC(=O)C1CCC(=O)N(CCc2ccccc2)C1` (stereo not given), with -19.02%. On to `C=Cc1ccc(C(=O)N2CCCC(Nc3ccc(OC)cc3)C2)cc1` (stereo not given), for which the INHIBITION is 19.42%. As for `O=C(c1ccc2c(c1)CCC2)N1CCCCC1C1OCCO1` (stereo not given), the figure is -44.52%; as for `O=C(Cc1ccccc1F)N1CCN(C(=O)c2ccoc2)CC1`, -24.79%; as for `CCOc1ccc(CN(C)C(=O)NC(C)c2nncn2C)cc1` (stereo not given), -27.75%. Consider `O=C(c1cc[nH]n1)N1CCc2ncnc(N3CCSCC3)c2CC1`, for which the INHIBITION stood at 24.55%. As for `Nc1ncc(C(=O)N2CCC(O)(CO)CC2)c(-c2ccccc2)n1`, the INHIBITION is 32.04%. As for `CCc1nc(-c2ccc(NC(=O)N3CCOCC3)cc2)no1`, the figure is -52.23%.

As for `CC(=O)Nc1nc(C(=O)N2CCCC(n3nc(C)nc3C)C2)cs1` (stereo not given), the INHIBITION came to 9.17%.
